Data reported in ChEMBL document CHEMBL3433997, “St. Jude Leishmania screening dataset” (2016).

These molecules were tested against Hexose transporter 1 (Plasmodium falciparum) (UniProt O97467) (assay: ST_JUDE_LEISH: Cytotoxicity at 2uM final concentration against transgenic Leishmania Mexicana promastigotes LmPfHT that are glucose transport deficient and complemented with the Plasmodium falciparum hexose transporter. Activity is measured by DNA content using SYBR green in vitro).
Format: functional
With `O=C(Nc1ccc(OC2CCN(Cc3ccc(F)cc3)C2)cc1)c1cccs1` (stereo not given) the inhibition was -1.65%.
`CCN(CCCN1CCCCC1)c1cc(C)nc(Nc2cc(C)ccc2C)n1` gave an inhibition of 0.68%.
`Cc1ccc([N+](=O)[O-])cc1NC(=O)N(CC(O)c1ccccc1)C1CCCCC1` (stereo not given) gave an inhibition of 2.61%.
Work on `CN1CCN(CCCN(Cc2cccc(-c3ccc(CNC4CCCC4)cc3)c2)C(=O)/C=C/c2ccccc2)CC1` yielded an inhibition of 7.29%.
For `Oc1ccccc1CNCC12CC3CC(CC(C3)C1)C2`, the inhibition was 2.08%.
In the case of `CCNC(=O)c1cc(S(=O)(=O)N2CCN(c3ccccn3)CC2)cs1`, the inhibition is reported as -0.21%.
In the case of `CCCc1ccc(S(=O)(=O)NC2CCN(c3ccnc(Nc4ccc(OC)cc4)n3)C2)cc1` (stereo not given), the inhibition is reported as 9.89%.
`COc1ccc2nccc([C@@H](O)CN3CCC(NCc4cc5c(F)ccc(F)c5[nH]4)CC3)c2n1` was tested, and the inhibition was 86.8%.
`CC1CCNc2ccc(Cc3cnc(N)nc3N)cc21` (stereo not given) showed an inhibition of 1.47%.
`O=C1CCCN1CCCNCc1ccc(-c2ccc(-c3nc4cc(C(F)(F)F)ccc4[nH]3)cc2)cc1` gave an inhibition of 2.91%.
`COc1ccc2nccc([C@@H](O)CN3CCC(NC(=O)C(=Cc4ccc(Cl)cc4Cl)c4ccc(-c5ccccc5)cc4)CC3)c2c1` showed an inhibition of 4.58%.
Molecule `O=S(=O)(Nc1ccc(CCN2CCCCC2CCN2CCCC2)cc1)c1ccc(-c2ccccc2)cc1` (stereo not given) has an inhibition of 14.3%.
Work on `Cc1ccc(Nc2ccnc3ccc(C(F)(F)F)cc23)cc1O` yielded an inhibition of 3.33%.
With `Clc1ccc(Nc2nc(NCc3ccccc3)nc(N/N=C/c3ccccn3)n2)cc1` the inhibition was 83.5%.
In the case of `N=C1N=C(N)NC2(CCCCC2)N1OCC1CCCCC1`, the inhibition is reported as -0.44%.
For `CN(CCC(CCN1CCC(c2c[nH]c3ccccc23)CC1)c1ccccc1)C(=O)Nc1ccc(Cl)c(Cl)c1` (stereo not given), the inhibition was 0.21%.
In the case of `O=C(c1ccc(Cl)cc1)C1CCN(CCCOc2ccc3c(c2)CCNCC3)CC1`, the inhibition is reported as 4.76%.
Work on `CN1CCN(Cc2ccc(-c3cccc(-c4nc5ccccc5[nH]4)c3)cc2)CC1` yielded an inhibition of 0.78%.
`O=C(CCn1cncn1)N1CCCC(c2[nH]c3ccccc3c2-c2ccncc2)C1` (stereo not given) showed an inhibition of -3.57%.
Molecule `CC1=C(C(=O)Nc2cc3cn[nH]c3cc2F)C(c2cccc(O)c2F)CC(=O)N1` (stereo not given) has an inhibition of -3.23%.
Molecule `O=C(Nc1ccc(F)c([N+](=O)[O-])c1)Nc1cc(C(F)(F)F)ccc1Cl` has an inhibition of 7.68%.
`Oc1c(C(Nc2nc3ccccc3s2)c2ccccc2)ccc2cccnc12` (stereo not given) showed an inhibition of 3.92%.
With `Cc1cnc(CN(Cc2ccc(-c3ccc(CNCCc4ccc(S(C)(=O)=O)cc4)cn3)cc2)C(=O)c2nn(-c3ccccc3)nc2C)cn1` the inhibition was 3.95%.
For `Cc1cc(OCCCN2CCCCC2C)ccc1NC(=O)COc1ccc(Cl)cc1C(=O)c1cc(Cl)cc(C#N)c1` (stereo not given), the inhibition was 78.3%.
Work on `COc1ccc2nc3cc(Cl)ccc3c(NCCCCCCNc3c4ccc(Cl)cc4nc4ccc(OC)cc34)c2c1` yielded an inhibition of 11.2%.
In the case of `O=C(Nc1ccc(OC2CCN(Cc3ccccc3)C2)c(Cl)c1)c1ccsc1` (stereo not given), the inhibition is reported as 2.26%.
For `O=C(Nc1cccc(CN2CCCN(Cc3ccc(O)cc3)CC2)c1)c1ccc(-c2ccccc2)cc1`, the inhibition was 0.52%.
In the case of `COc1ccc(Nc2nc(NC3CCN(Cc4ccccc4)CC3)cc(-c3ccncc3)n2)cc1`, the inhibition is reported as -0.17%.
Molecule `COc1cc2nc(NCCn3ccnc3C)nc(NCCc3ccccc3)c2cc1OC` has an inhibition of 1.02%.
`Cc1cc(=NN=Cc2ccc(Cl)cc2)c2cccc(C)c2[nH]1` was tested, and the inhibition was 9.15%.
`O=C1CCCN1CCCNCc1ccc(-c2cccc(-c3nc4ccccc4[nH]3)c2)cc1` gave an inhibition of 3.74%.
For `CN1CCC(N2CCN(Cc3cccc(-c4cccc(-c5nc6ccccc6[nH]5)c4)c3)CC2)CC1`, the inhibition was 0.09%.
For `Cc1noc(C)c1-c1cccc(CNCc2cccc(-c3ccc(-c4nc5ccccc5[nH]4)s3)c2)c1`, the inhibition was 3.74%.
Work on `N#Cc1ccc(CN2CCC(Oc3ccc(NC(=O)c4cccs4)cc3Cl)C2)cc1` (stereo not given) yielded an inhibition of 3.89%.
`CCN(CC)CCCN(C(=O)Nc1ccc(C#N)cc1)c1nc(-c2ccc(F)cc2)cs1` showed an inhibition of 2.42%.
With `Cc1ccc(CN2CCN(c3cc4c(cc3Cl)CCN4C(=O)Cc3ccc(NC(=O)c4ccc(C(F)(F)F)cc4)cc3)CC2)cc1` the inhibition was 5.46%.
`c1ccc(C(c2ccccc2)N2CCC(NCc3ccc(OCCCN4CCCCC4)cc3)CC2)cc1` gave an inhibition of 11.3%.
In the case of `Brc1ccc(Nc2nc3ccccc3nc2Nc2ccc(Br)cc2)cc1`, the inhibition is reported as 6.78%.
With `O=C(Nc1ccc(N2CCCCC2)c(Cl)c1)c1ccc(Br)o1` the inhibition was 2.17%.
`CN1CCC(NCc2ccc(-c3cnc(NCc4ccccc4)nc3)cc2)CC1` gave an inhibition of 4.31%.

Each molecule was assayed against Glucose transporter (Leishmania mexicana) (UniProt O61059) (assay: ST_JUDE_LEISH: Cytotoxicity at 2uM final concentration against transgenic Leishmania Mexicana promastigotes LmGT2 that are glucose transport deficient and complemented with the L. Mexicana glucose transporter 2. Activity is measured by DNA content using SYBR green in vitro).
Format: functional
Molecule `O=C(Nc1ccc(OC2CCN(Cc3ccc(F)cc3)C2)cc1)c1cccs1` (stereo not given) has an inhibition of -0.11%.
`CCN(CCCN1CCCCC1)c1cc(C)nc(Nc2cc(C)ccc2C)n1` gave an inhibition of -0.58%.
With `Cc1ccc([N+](=O)[O-])cc1NC(=O)N(CC(O)c1ccccc1)C1CCCCC1` (stereo not given) the inhibition was 2.38%.
For `CN1CCN(CCCN(Cc2cccc(-c3ccc(CNC4CCCC4)cc3)c2)C(=O)/C=C/c2ccccc2)CC1`, the inhibition was 4.93%.
`Oc1ccccc1CNCC12CC3CC(CC(C3)C1)C2` showed an inhibition of 2.13%.
Work on `CCNC(=O)c1cc(S(=O)(=O)N2CCN(c3ccccn3)CC2)cs1` yielded an inhibition of 2.62%.
`CCCc1ccc(S(=O)(=O)NC2CCN(c3ccnc(Nc4ccc(OC)cc4)n3)C2)cc1` (stereo not given) showed an inhibition of 9.64%.
`COc1ccc2nccc([C@@H](O)CN3CCC(NCc4cc5c(F)ccc(F)c5[nH]4)CC3)c2n1` showed an inhibition of 87.2%.
`CC1CCNc2ccc(Cc3cnc(N)nc3N)cc21` (stereo not given) gave an inhibition of 2.05%.
With `O=C1CCCN1CCCNCc1ccc(-c2ccc(-c3nc4cc(C(F)(F)F)ccc4[nH]3)cc2)cc1` the inhibition was 2.6%.
`COc1ccc2nccc([C@@H](O)CN3CCC(NC(=O)C(=Cc4ccc(Cl)cc4Cl)c4ccc(-c5ccccc5)cc4)CC3)c2c1` showed an inhibition of 4.7%.
Work on `O=S(=O)(Nc1ccc(CCN2CCCCC2CCN2CCCC2)cc1)c1ccc(-c2ccccc2)cc1` (stereo not given) yielded an inhibition of 3.63%.
In the case of `Cc1ccc(Nc2ccnc3ccc(C(F)(F)F)cc23)cc1O`, the inhibition is reported as 2.31%.
Molecule `Clc1ccc(Nc2nc(NCc3ccccc3)nc(N/N=C/c3ccccn3)n2)cc1` has an inhibition of 77.6%.
In the case of `N=C1N=C(N)NC2(CCCCC2)N1OCC1CCCCC1`, the inhibition is reported as -1.26%.
Work on `CN(CCC(CCN1CCC(c2c[nH]c3ccccc23)CC1)c1ccccc1)C(=O)Nc1ccc(Cl)c(Cl)c1` (stereo not given) yielded an inhibition of 0.72%.
Molecule `O=C(c1ccc(Cl)cc1)C1CCN(CCCOc2ccc3c(c2)CCNCC3)CC1` has an inhibition of 0.17%.
Molecule `CN1CCN(Cc2ccc(-c3cccc(-c4nc5ccccc5[nH]4)c3)cc2)CC1` has an inhibition of -2.4%.
Molecule `O=C(CCn1cncn1)N1CCCC(c2[nH]c3ccccc3c2-c2ccncc2)C1` (stereo not given) has an inhibition of 1.39%.
With `CC1=C(C(=O)Nc2cc3cn[nH]c3cc2F)C(c2cccc(O)c2F)CC(=O)N1` (stereo not given) the inhibition was 0.72%.
`O=C(Nc1ccc(F)c([N+](=O)[O-])c1)Nc1cc(C(F)(F)F)ccc1Cl` showed an inhibition of 1.2%.
`Oc1c(C(Nc2nc3ccccc3s2)c2ccccc2)ccc2cccnc12` (stereo not given) gave an inhibition of -1.54%.
For `Cc1cnc(CN(Cc2ccc(-c3ccc(CNCCc4ccc(S(C)(=O)=O)cc4)cn3)cc2)C(=O)c2nn(-c3ccccc3)nc2C)cn1`, the inhibition was 4.81%.
`Cc1cc(OCCCN2CCCCC2C)ccc1NC(=O)COc1ccc(Cl)cc1C(=O)c1cc(Cl)cc(C#N)c1` (stereo not given) was tested, and the inhibition was 58%.
Work on `COc1ccc2nc3cc(Cl)ccc3c(NCCCCCCNc3c4ccc(Cl)cc4nc4ccc(OC)cc34)c2c1` yielded an inhibition of 9.4%.
`O=C(Nc1ccc(OC2CCN(Cc3ccccc3)C2)c(Cl)c1)c1ccsc1` (stereo not given) gave an inhibition of 2.75%.
For `O=C(Nc1cccc(CN2CCCN(Cc3ccc(O)cc3)CC2)c1)c1ccc(-c2ccccc2)cc1`, the inhibition was -2.97%.
Molecule `COc1ccc(Nc2nc(NC3CCN(Cc4ccccc4)CC3)cc(-c3ccncc3)n2)cc1` has an inhibition of 0.86%.
`COc1cc2nc(NCCn3ccnc3C)nc(NCCc3ccccc3)c2cc1OC` gave an inhibition of 2.18%.
`Cc1cc(=NN=Cc2ccc(Cl)cc2)c2cccc(C)c2[nH]1` was tested, and the inhibition was 6.63%.
For `O=C1CCCN1CCCNCc1ccc(-c2cccc(-c3nc4ccccc4[nH]3)c2)cc1`, the inhibition was 4.94%.
`CN1CCC(N2CCN(Cc3cccc(-c4cccc(-c5nc6ccccc6[nH]5)c4)c3)CC2)CC1` showed an inhibition of -3.95%.
`Cc1noc(C)c1-c1cccc(CNCc2cccc(-c3ccc(-c4nc5ccccc5[nH]4)s3)c2)c1` was tested, and the inhibition was 7.45%.
For `N#Cc1ccc(CN2CCC(Oc3ccc(NC(=O)c4cccs4)cc3Cl)C2)cc1` (stereo not given), the inhibition was -0.2%.
With `CCN(CC)CCCN(C(=O)Nc1ccc(C#N)cc1)c1nc(-c2ccc(F)cc2)cs1` the inhibition was -0.41%.
With `Cc1ccc(CN2CCN(c3cc4c(cc3Cl)CCN4C(=O)Cc3ccc(NC(=O)c4ccc(C(F)(F)F)cc4)cc3)CC2)cc1` the inhibition was 1.59%.
With `c1ccc(C(c2ccccc2)N2CCC(NCc3ccc(OCCCN4CCCCC4)cc3)CC2)cc1` the inhibition was 10.7%.
`Brc1ccc(Nc2nc3ccccc3nc2Nc2ccc(Br)cc2)cc1` was tested, and the inhibition was 9.68%.
Work on `O=C(Nc1ccc(N2CCCCC2)c(Cl)c1)c1ccc(Br)o1` yielded an inhibition of 2.35%.
`CN1CCC(NCc2ccc(-c3cnc(NCc4ccccc4)nc3)cc2)CC1` gave an inhibition of 2.57%.
